Experimental data as given in PubChem BioAssay (Tox21).
A number with no mark means an inactive call. Where a call stands in place of a potency, no number is given. Activity calls are given as the source filed them. Calls follow the shape of the dose curve; as a rule, active = well fitted curve in the direction sought with a large enough effect in the repeat runs; inconclusive = weak or mixed curves; inactive = flat fitted curve, though single readings scatter.

Test: qHTS assay to test for compound auto fluorescence at 460 nm (blue) in HepG2 cells (AID 720687)
Conditions: autofluorescence 405/460 nm, 1 h; series mostly up to 91.3 µM
Text: U.S. Tox21 Program National Center for Advancing Translational Sciences [NCATS] NIH Chemical Genomics Center [NCGC] U.S. Environmental Protection Agency [EPA] National Institutes of Environmental Health Sciences [NIEHS] National Toxicology Program [NTP] U.S. Food and Drug Administration [FDA] Tox21 Assay Overview: Compound auto fluorescence often interferes with screening of the compound library against various biological targets and signaling pathways. Some of these compounds may have fluorophoric properties. Such properties may interfere with the assay outputs resulting in false positives and/or negatives. To decrease such complications and ensure the compound activities are relevant in terms of biological response, the Tox21 10K compound library was screened for auto fluorescence. From the fluorophores used as reporter signals in our screening assays, the auto fluorescence equivalencies of compounds against three fluorophores have been evaluated: Triamterene, Fluorescein and Rose Bengal sodium for blue, green and red fluorescence, respectively. The fluorescence intensities were measured using Excitation/Emission wavelengths at 405/460nm, 485/535nm and 540/590nm for blue, green and red labels, respectively. This assay includes the blue fluorescence data.
Tox21 Assay Protocol Summary: 2,000 HepG2 cells in 5 uL of culture medium (MEM containing 10% FBS) per well were dispensed into black wall/clear bottom 1536-well plates using a Multidrop Combi Dispenser (ThermoFisher Scientific, Waltham, MA). The assay plates were incubated overnight at 37 C to allow cell attachment to the well bottom, followed by the transfer of 23 nL compound or DMSO vehicle by a pintool work station (Kalypsys , San Diego, CA). After the assay plates were incubated for 1 hr at 37 C and 5% CO2, fluorescence intensities in the assay plates were measured by an Envision (PerkinElmer, Shelton, CT) plate reader using three labels for measuring blue, green and red fluorescence at […] 460, 535 and 590 nm respectively.
Potency is read from the fitted curve at half-maximal effect; tags tell the direction and shape of the fitted curve or compound fluorescence and quenching.

Q: For `COC(=O)C1=C(C)NC(C)=C(C(=O)OCCCN2CCC(c3ccccc3)(c3ccccc3)CC2)C1c1cccc([N+](=O)[O-])c1` (stereo not given), which Potency is on record?
A: The Potency was “inactive”.

Q: With `C[C@H]1O[C@@H](O[C@H]2[C@@H](O)C[C@H](O[C@H]3[C@@H](O)C[C@H](O[C@H]4CC[C@@]5(C)[C@H](CC[C@@H]6[C@@H]5C[C@@H](O)[C@]5(C)[C@@H](C7=CC(=O)OC7)CC[C@]65O)C4)O[C@@H]3C)O[C@@H]2C)C[C@H](O)[C@@H]1O` as the compound, how does the Potency read?
A: The Potency was “inactive”.

Q: With `C[C@@H]1CC[C@H]2C(C)(C)[C@H]3C[C@@]12CC[C@@]3(C)O` as the compound, how does the Potency read?
A: Its Potency is “inactive”.

Q: With `CC(CN(C)C)CN1c2ccccc2CCc2ccccc21` (stereo not given) as the compound, how does the fluorescence, % of fluorescent control read?
A: Its fluorescence, % of fluorescent control is -0.0977% [at 18.6 µM].

Q: Which Potency does the source give for `O=S(=O)(O)CCCN1CCOCC1` here?
A: Its Potency is “inactive”.

Q: Which fluorescence, % of fluorescent control does the source give for `C[C@@]12C(=O)OC(=O)[C@]1(C)C1CCC2O1` here?
A: Its fluorescence, % of fluorescent control is -0.0452% [at 18.6 µM].

Q: For `CCCCCCCCCC(=O)N(C)C`, which Potency is on record?
A: The Potency was “inactive”.

Q: With `CC1=C(/C=C/C(C)=C/C=C/C(C)=C/C(=O)Nc2ccc(O)cc2)C(C)(C)CCC1` as the compound, how does the Potency read?
A: The Potency was “inactive”.

Q: For `C1CC(COCC2CO2)CCC1COCC1CO1` (stereo not given), which Potency is on record?
A: Its Potency is “inactive”.

Q: For `O=C(O)Cc1ccc(OCCNC[C@H](O)c2ccccc2)cc1`, which Potency is on record?
A: The Potency was “inactive”.

Q: Which Potency does the source give for `O=Cc1ccc(F)cc1` here?
A: The Potency was “inactive”.

Q: With `Nc1ccc2cc3ccc(N)cc3nc2c1` as the compound, how does the Potency read?
A: Its Potency is 12.6 µM [fluorescent] (active).

Q: With `CCCOc1sc(C(=O)N2CCC(c3cc(CN)ccc3F)CC2)c(C)c1Br` as the compound, how does the Potency read?
A: Its Potency is “inactive”.

Q: For `CC(C)(C)C1=CC(=O)C=C(C(C)(C)C)C1=O`, which Potency is on record?
A: The Potency was “inactive”.

Q: Which Potency does the source give for `CC=O` here?
A: Its Potency is “inactive”.

Q: With `Cc1nc(Nc2ncc(C(=O)Nc3c(C)cccc3Cl)s2)cc(N2CCN(CCO)CC2)n1` as the compound, how does the Potency read?
A: The Potency was “inactive”.

Q: Which Potency does the source give for `CCCCCCC(C)Nc1ccc(Nc2ccccc2)cc1` (stereo not given) here?
A: The Potency was “inactive”.

Q: With `CN1CCN(C2Cc3ccccc3Sc3ccc(Cl)cc32)CC1` (stereo not given) as the compound, how does the Potency read?
A: Its Potency is “inactive”.

Q: With `CCN(CC)CCNc1ccc(CO)c2sc3ccccc3c(=O)c12` as the compound, how does the Potency read?
A: Its Potency is “inactive”.

Q: With `CN(C)CCCN1c2ccccc2Sc2ccc(C(F)(F)F)cc21` as the compound, how does the Potency read?
A: Its Potency is “inactive”.

Q: For `CC(=O)Oc1ccc(C2(c3ccc(OC(C)=O)cc3)Oc3ccccc3NC2=O)cc1`, which Potency is on record?
A: Its Potency is “inactive”.

Q: Which Potency does the source give for `O[C@@H](c1cc(C(F)(F)F)nc2c(C(F)(F)F)cccc12)[C@H]1CCCCN1` here?
A: Its Potency is “inactive”.

Q: Which Potency does the source give for `O=C1Nc2ccc(Cl)cc2[C@@](C#CC2CC2)(C(F)(F)F)O1` here?
A: Its Potency is “inactive”.

Q: With `[O]=[Zr]` as the compound, how does the Potency read?
A: The Potency was “inactive”.

Q: Which Potency does the source give for `CCN(CC)CCOc1ccc(C(O)(Cc2ccc(Cl)cc2)c2ccc(C)cc2)cc1` (stereo not given) here?
A: The Potency was “inactive”.

Q: With `CCCCCCOc1ccc(O)cc1` as the compound, how does the Potency read?
A: Its Potency is “inactive”.

Q: For `Cc1cccc(Br)c1`, which Potency is on record?
A: Its Potency is “inactive”.

Q: With `CCCCCCCCCCCCCCCC` as the compound, how does the Potency read?
A: Its Potency is “inactive”.

Q: For `C=C1C(C)(C)[C@@]2(Cl)C(Cl)[C@]1(Cl)C(Cl)(Cl)C2(Cl)Cl` (stereo not given in full), which Potency is on record?
A: The Potency was “inactive”.

Q: With `O=C(c1ccccc1)c1cc(Cl)ccc1O` as the compound, how does the Potency read?
A: Its Potency is “inactive”.

Q: With `O=C(NO)c1ccccc1` as the compound, how does the Potency read?
A: Its Potency is “inactive”.

Q: Which Potency does the source give for `CSc1ccc2c(c1)N(CCC1CCCCN1C)c1ccccc1S2` (stereo not given) here?
A: The Potency was “inactive”.

Q: Which Potency does the source give for `CC(C)(C)CC(C)(C)c1ccccc1O` here?
A: Its Potency is “inactive”.

Q: Which Potency does the source give for `Clc1ccccc1CN1CCc2sccc2C1` here?
A: The Potency was “inactive”.

Q: With `CC1(C)C(=O)N(Br)C(=O)N1Br` as the compound, how does the Potency read?
A: Its Potency is “inactive”.

Q: For `Cc1ccc(N)cc1O`, which Potency is on record?
A: Its Potency is “inactive”.

Q: With `CCc1ccc(O)c(C(C)(C)C)c1` as the compound, how does the Potency read?
A: Its Potency is “inactive”.

Q: With `COCC(=O)O[C@]1(CCN(C)CCCc2nc3ccccc3[nH]2)CCc2cc(F)ccc2[C@@H]1C(C)C` as the compound, how does the Potency read?
A: Its Potency is “inactive”.

Q: Which Potency does the source give for `CN(C)c1ccc(N=NS(=O)(=O)O)cc1` here?
A: Its Potency is “inactive”.

Q: For `CCCCCCCCCCCCCOP(=O)(O)O`, which Potency is on record?
A: Its Potency is “inactive”.
